The values below come from PubChem BioAssay.

Molecules are shown by their SMILES. Calls of active or inactive are those of the source.

Test [1] deals with Human papillomavirus type 1a protein E7 (residues 44-93). Briefly: small molecules binding HPV E7 44-93 – biochemical, small-molecule microarray, residues 44-93, 635 nm fluorescence, primary screen (AID 1108).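 Further: E7 fragment applied at 1 µg/mL in TBST for 1 h at 4 C; score combines spot fluorescence with its signal to noise ratio.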 Conditions: fluorescence 635 nm, higher = more signal.
Test [2] can be described thus: hepatitis C replication reporter changes, two-sided – Huh7 cells, luciferase reporter, HCV replication inhibitor project, primary screen (AID 1109).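 Further: huh7 hepatoma cells harbouring a luciferase neomycin HCV replicon reporter; luciferase luminescence as measure of HCV replicon replication; test concentration not given here.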 Conditions: Huh7 HCV replicon luciferase reporter, 48 h; higher = more signal.
Test [3] has as its target Left-right determination factor 2 (Homo sapiens) (UniProt O00292). Briefly: small molecules binding LEFTY2 protein – biochemical, small-molecule microarray, 635 nm fluorescence scan, primary screen (AID 1110). Conditions: higher = more signal.
Test [4] has as its target Calmodulin-1 (Homo sapiens) (UniProt P0DP23). Briefly: small molecules binding calmodulin-1 with EGTA – biochemical, small-molecule microarray, Cy5-labelled CALM1, profiling panel (AID 1111).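 Further: labelled calmodulin applied in Tris saline Tween buffer holding calcium plus EGTA and DTT.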 Conditions: Cy5-CALM1 binding fluorescence, higher = more signal.
For test [5] the target is unchanged. Briefly: small molecules binding Ca-loaded calmodulin-1 – biochemical, small-molecule microarray, Cy5-labelled CALM1, plus calcium, artefact control for SMM control-protein annotation, profiling panel (AID 1112).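 Further: score merges spot fluorescence with signal to noise from triplicate slides.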 As to conditions: Cy5-CALM1 binding fluorescence, higher = more signal.
Test [6] in a line: probe aWnt5a binding to arrayed compounds – biochemical, biotinylated probe, 635/667 nm fluorescence, primary screen (AID 1113).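 Further: score merges 667 nm fluorescence intensity with signal-to-noise per printed feature.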 Conditions: small-molecule microarray, higher = more signal.
Test [7] in a line: probe aShh binding to arrayed compounds – biochemical, biotinylated probe, 635/667 nm fluorescence, primary screen (AID 1114).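 Further: probe is biotin-labelled aShh protein from a stem cell growth factor screen; measures binding of labelled protein to compounds printed on the slide; score merges feature fluorescence at 667 nm with signal-to-noise.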 As to conditions: small-molecule microarray, higher = more signal.
A short description of test [8]: probe aNog binding to arrayed compounds – biochemical, biotinylated probe, 635/667 nm fluorescence, primary screen (AID 1115).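 Further: probe is biotinylated aNog protein used at 0.15 µg/mL for 1 h at 4 C; z-score combines 667 nm fluorescence of each spot with its signal to noise.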 As to conditions: small-molecule microarray, higher = more signal.
In test [9] the target is Torsin-1A-interacting protein 1 (Homo sapiens) (UniProt Q5JTV8). Briefly: compound microarray binding of lysate hLAP1 – cell lysate, small-molecule microarray, COS7 lysate, 635/667 nm fluorescence, primary screen (AID 1116). Conditions: 635 nm fluorescence, higher = more signal.
For test [10], the target named is Alpha-bungarotoxin (Bungarus multicinctus) (UniProt P60615). Briefly: compounds binding labelled alpha-BTX control protein – biochemical, small-molecule microarray, Alexa647 label, 635/667 nm fluorescence, artefact control for SMM control protein annotation, profiling panel (AID 1117). Conditions: alpha-BTX-A647 binding fluorescence, higher = more signal.
For another test, the target named is Albumin (Bos taurus) (UniProt P02769). Briefly: compounds binding labelled BSA control protein – biochemical, small-molecule microarray, Alexa647 label, 635/667 nm fluorescence, artefact control for SMM control protein annotation, profiling panel (AID 1118).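 Further: score merges 667 nm emission intensity and signal-to-noise per printed compound spot.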 Conditions: BSA-A647 binding, fluorescence 635 nm, higher = more signal.
Test [11] can be described thus: probe aXIP binding to arrayed compounds – biochemical, NeuroSMM set, 635/667 nm fluorescence, primary screen (AID 1119).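 Further: probe is the protein aXip251-270 applied at 1 µg/mL to compound-printed slides; binding of probe to printed compounds measured as 667 nm fluorescence plus signal to noise.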 As to conditions: small-molecule microarray, higher = more signal, called active from +8 up or from −8 down.
Test [12] can be described thus: probe aNOTCH3 binding on compound microarray – biochemical, small-molecule microarray, 635/667 nm fluorescence, primary screen (AID 1120).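 Further: probe is a biotin-tagged antibody raised against NOTCH3 rather than NOTCH3 protein; score merges spot fluorescence near 667 nm with spot signal to noise.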 Conditions: higher = more signal.
Test [13] can be described thus: probe aNOTCH2 binding on compound microarray – biochemical, small-molecule microarray, 635/667 nm fluorescence, primary screen (AID 1121).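 Further: score merges feature fluorescence read at 667 nm with its signal to noise.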 As to conditions: higher = more signal.
Test [14] concerns the target Carbonic anhydrase 2 (Homo sapiens) (UniProt P00918). Briefly: compounds binding carbonic anhydrase 2 – biochemical, small-molecule microarray, Alexa647-labelled CAII, profiling panel (AID 1122). Conditions: CAII-A647 binding fluorescence, higher = more signal.
Test [15] can be described thus: COS7 lysate on small-molecule microarray, probe aHis, 635 nm (AID 1123).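 Further: z-score combines 667nm fluorescence intensity with signal-to-noise per printed compound spot.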 As to conditions: COS7 cell lysate, fluorescence, higher = more signal.
A short description of test [16]: probe aLAP1 signal on lysate-treated microarray – cell lysate, small-molecule microarray, COS7 lysate, primary screen (AID 1124).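 Further: lysate comes from COS7 cells expressing LAP1 and is applied at 0.3 µg/mL; score merges spot fluorescence near 667 nm with signal-to-noise over triplicate slides.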 Conditions: probe aLAP1, fluorescence, higher = more signal.
The subject of another test is Sam68 (KHDRBS1). Briefly: compounds binding KHDRBS1 protein – biochemical, small-molecule microarray, 635 nm fluorescence, primary screen (AID 1125).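 Further: score merges 667 nm channel intensity with signal to noise over triplicate slides.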 As to conditions: higher = more signal.
The test system of test [17] is Chordin-like protein 2 (CHRDL2). Briefly: compounds binding chordin-like 2 – biochemical, small-molecule microarray, 635 nm fluorescence, primary screen (AID 1126).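 Further: printed compound slides probed with Chrdl2 protein at 4 µg/mL for 1 h at 4 C; score merges 667 nm emission intensity with signal to noise over three replicate slides.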 Conditions: fluorescence 635 nm, higher = more signal.
In test [18] the target is Concanavalin-A (Canavalia ensiformis) (UniProt P02866). Briefly: compounds binding concanavalin A lectin – biochemical, small-molecule microarray, Alexa647 label, 635 nm, artefact control for SMM control protein annotation, primary screen (AID 1127).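 Further: z combines 667 nm emission intensity with signal-to-noise across three replicate slides.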 Conditions: ConA-A647 binding fluorescence, higher = more signal.
Concanavalin-A (Canavalia ensiformis), sequence (P02866 whole entry, looked up): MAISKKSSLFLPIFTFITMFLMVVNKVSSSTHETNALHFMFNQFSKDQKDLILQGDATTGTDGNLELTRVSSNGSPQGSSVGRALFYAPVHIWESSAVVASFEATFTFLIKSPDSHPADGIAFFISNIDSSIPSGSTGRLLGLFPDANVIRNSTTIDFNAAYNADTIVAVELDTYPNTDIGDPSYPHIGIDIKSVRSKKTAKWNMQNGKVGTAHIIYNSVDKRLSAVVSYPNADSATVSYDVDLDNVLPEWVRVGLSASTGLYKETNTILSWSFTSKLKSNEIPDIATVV

Left-right determination factor 2 (Homo sapiens), sequence (O00292 whole entry, looked up): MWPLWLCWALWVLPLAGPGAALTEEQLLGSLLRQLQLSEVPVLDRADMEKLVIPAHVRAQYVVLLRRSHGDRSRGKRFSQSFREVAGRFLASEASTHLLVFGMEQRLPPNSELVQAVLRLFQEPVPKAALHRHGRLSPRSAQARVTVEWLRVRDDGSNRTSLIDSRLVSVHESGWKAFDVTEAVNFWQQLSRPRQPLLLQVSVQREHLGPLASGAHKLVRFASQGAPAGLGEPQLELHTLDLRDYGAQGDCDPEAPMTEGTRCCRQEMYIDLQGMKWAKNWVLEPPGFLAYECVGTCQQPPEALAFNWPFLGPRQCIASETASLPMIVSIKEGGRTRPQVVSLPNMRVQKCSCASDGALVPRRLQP
Torsin-1A-interacting protein 1 (Homo sapiens), sequence (Q5JTV8 whole entry, looked up): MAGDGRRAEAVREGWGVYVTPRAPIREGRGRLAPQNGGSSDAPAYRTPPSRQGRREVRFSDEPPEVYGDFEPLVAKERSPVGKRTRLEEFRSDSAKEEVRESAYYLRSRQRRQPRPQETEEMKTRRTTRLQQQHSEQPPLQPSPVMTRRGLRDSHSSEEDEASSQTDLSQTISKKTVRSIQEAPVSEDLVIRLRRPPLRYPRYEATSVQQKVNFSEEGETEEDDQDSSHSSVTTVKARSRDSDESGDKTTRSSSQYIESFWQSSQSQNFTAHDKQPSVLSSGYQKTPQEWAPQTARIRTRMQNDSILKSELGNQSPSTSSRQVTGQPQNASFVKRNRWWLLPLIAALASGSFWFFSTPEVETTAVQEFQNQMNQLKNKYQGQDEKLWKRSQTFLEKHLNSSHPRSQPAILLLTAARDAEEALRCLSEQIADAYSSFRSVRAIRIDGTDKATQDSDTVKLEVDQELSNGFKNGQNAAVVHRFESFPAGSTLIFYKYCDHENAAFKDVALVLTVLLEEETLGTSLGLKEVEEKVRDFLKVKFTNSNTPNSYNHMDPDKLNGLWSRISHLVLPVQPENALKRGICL
Albumin (Bos taurus), sequence (P02769 whole entry, looked up): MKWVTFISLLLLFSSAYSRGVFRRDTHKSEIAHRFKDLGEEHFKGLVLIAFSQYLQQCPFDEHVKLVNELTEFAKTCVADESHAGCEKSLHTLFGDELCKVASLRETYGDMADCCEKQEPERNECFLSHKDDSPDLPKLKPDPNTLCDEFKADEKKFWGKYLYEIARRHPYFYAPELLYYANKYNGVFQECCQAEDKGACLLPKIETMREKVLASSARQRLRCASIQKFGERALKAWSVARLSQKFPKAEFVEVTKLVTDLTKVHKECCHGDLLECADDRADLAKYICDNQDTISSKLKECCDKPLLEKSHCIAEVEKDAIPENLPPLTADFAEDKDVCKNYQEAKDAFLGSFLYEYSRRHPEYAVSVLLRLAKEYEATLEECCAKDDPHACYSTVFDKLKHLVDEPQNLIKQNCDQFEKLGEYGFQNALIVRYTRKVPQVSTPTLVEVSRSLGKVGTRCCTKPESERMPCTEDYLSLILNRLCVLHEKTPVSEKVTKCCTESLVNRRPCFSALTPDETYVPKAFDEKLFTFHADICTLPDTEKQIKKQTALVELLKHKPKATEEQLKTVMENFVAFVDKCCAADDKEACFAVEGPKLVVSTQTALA
Alpha-bungarotoxin (Bungarus multicinctus), sequence (P60615 whole entry, looked up): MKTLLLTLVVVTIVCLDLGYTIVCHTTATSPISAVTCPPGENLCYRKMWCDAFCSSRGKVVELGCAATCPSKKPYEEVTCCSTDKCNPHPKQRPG

Take `Cc1ccc(C(C)C)n1C(=O)OC(C)(C)C`: the composite z-score is 0.471 in test [1]; 0.587 in test [3]; -0.159 in test [4]; -0.659 in [5]; -0.0704 in [6]; -0.13 in [7]. Besides, the composite z-score in test [8] is -0.255; in [9], 0.241; in [10] it was 0.0251; in the test with Albumin (Bos taurus), -0.0834; in [12] it was -0.118; in test [13], -0.153. Moreover, the composite z-score was -0.0359 in [14]; 0.0884 in [15]; 0.322 in test [16]; 0.456 with Sam68 (KHDRBS1); 0.501 in test [17]; 0.173 in test [18]. In [2], this compound came in with a z-score of 1.85. The composite Z-score in test [11] is 1.17 (inactive).
Regarding `CC(CCC(=O)OC[C@H]1O[C@H](C#Cc2ccccc2)C=C[C@@H]1Oc1ccc(C)cc1)=NOC(C)CN1CCCCc2nc(C)c(C)cc21` (stereo not given in full), the composite z-score in test [1] is 0.686; in test [3], -0.132; in test [4], -0.19; in test [5], 0.571; in test [6], -0.197; in test [7], -0.0626. Moreover, the composite z-score in test [8] was -0.257; in test [9] it was -0.0043; in [10] it was 1.53; in the test with Albumin (Bos taurus), 0.473; in test [12] it was -0.0377; in test [13], 0.161. The composite z-score was 0.346 in test [14]; 0.938 in test [15]; 0.214 in test [16]; 0.313 with Sam68 (KHDRBS1); -0.168 in test [17]; -0.207 in [18]. The compound further returned a z-score in test [2] of -1.17. Further, the composite Z-score in test [11] was 1.48 (inactive).
Turning to `C[C@H]1CC[C@H]2C(=O)OC(COc3ccc(C(C)(C)C)cc3)CN2[C@@H]1c1ccc(Br)cc1` (stereo not given in full), the composite z-score in test [1] is 1.1; in test [3] it was 0.0037; in test [4], 0.464; in test [5], 0.14; in test [6], -0.277; in [7] it was -0.0709. Besides, the composite z-score in test [8] is -0.111; in test [9], 0.0437; in [10], 0.319; with Albumin (Bos taurus) it was 0.654; in test [12], -0.165; in test [13], -0.189. The composite z-score in [14] came out at 0.267; in [15], 1.42; in [16], 0.2; with Sam68 (KHDRBS1), 0.961; in test [17], 0.186; in test [18], 1.02. Besides, in test [2], the z-score worked out at 1.1. For the same compound, the composite Z-score in test [11] was 0.455 (inactive).
With `COC(=O)[C@H](C)NC(=O)CCC1CC(OC(=O)NCc2cccc3ccccc23)CC2(CCCC(COC(=O)NCCC(C)C)O2)O1` (stereo not given in full), the composite z-score in test [1] is 0.991; in test [3] it was 0.449; in test [4], -0.234; in test [5], -0.371; in test [6], -0.109; in test [7] it was -0.147. For the same compound, the composite z-score in [8] was -0.268; in test [9], -0.228; in [10], -0.178; with Albumin (Bos taurus) it was 0.168; in test [12], -0.095; in test [13], -0.124. For the same compound, the composite z-score in test [14] is 0.24; in test [15], 1.01; in test [16], 0.127; in the test with Sam68 (KHDRBS1) it was 0.997; in test [17], 0.229; in test [18] it was -0.087. In test [2], this compound registered a z-score of -0.243. For the same compound, the composite Z-score in [11] is 0.559 (inactive).
`O=C1[C@H]2[C@H]3[C@H](O)[C@H](O)CC(=NO[C@@H]4O[C@H](CO)[C@@H](O)[C@H](O)[C@H]4O)[C@@H]3CC[C@H]2C(=O)N1c1cccc(Oc2ccccc2)c1`: the composite z-score was 0.418 in [1]; 0.982 in [3]; 0.209 in test [4]; 0.0635 in [5]; -0.0506 in test [6]; -0.0362 in test [7]. Also, the composite z-score is -0.0675 in test [8]; 0.593 in test [9]; -0.447 in test [10]; 0.29 in the test with Albumin (Bos taurus); -0.0391 in test [12]; -0.104 in test [13]. In addition, the composite z-score was -0.0428 in [14]; 0.109 in test [15]; 0.106 in test [16]; 0.324 in the test with Sam68 (KHDRBS1); 0.775 in test [17]; 0.588 in [18]. In test [2], this compound displayed a z-score of -0.174. The composite Z-score in [11] was -0.65 (inactive).
As for `CCOC(=O)CCN1C(=O)[C@H]2[C@H]3[C@H](O)[C@H](O)CC(=NOCC(C)C)[C@@H]3CC[C@H]2C1=O`, the composite z-score was -0.998 in test [1]; 1.01 in test [3]; -1.92 in test [4]; -1.74 in test [5]; -0.284 in [6]; -0.0471 in test [7]. In addition, the composite z-score in test [8] is -0.255; in test [9], -0.202; in [10] it was -0.799; in the test with Albumin (Bos taurus), -0.0235; in test [12], -0.0693; in test [13], -0.186. Also, the composite z-score in test [14] is -0.52; in test [15] it was -0.934; in test [16], -0.412; in the test with Sam68 (KHDRBS1) it was -0.0659; in [17], 1.45; in [18], -1.16. The z-score in [2] was -0.488. Moreover, the composite Z-score in test [11] was 0.544 (inactive).
